FMDV inh = High Throughput Screening for Foot and Mouth Disease Virus Antivirals. Potency, µM (highest dose often 57.9 µM), most hits filed as inhibitors. hit rate 1.2% among 410,000. AID 1159524, 2015. FMDV antiviral cell-based qHTS; calls by dose curve; tested in HEK293T cells; further: read-out not given here; nearly all actives have a fitted effect of over 45% in size
VACV Venus inh = qHTS for Stage-Specific Inhibitors of Vaccinia Orthopoxvirus: Venus Reporter Primary qHTS. Potency, µM (highest dose often 36.5 µM), actives largely listed as inhibitors. Vaccinia virus Venus reporter expression, fluorescence. hit rate 0.46% among 330,000; calls by dose curve; tested in A549 cells; further: nearly all actives have a fitted effect of over 30% in size
HCMV antiviral = qHTS Assay for inhibitors of the human cytomegalovirus (HCMV); activity change, negative = inhibition, % at 57.5 µM; hit rate 4.5% among 410,000; HFF cells, HCMV-luciferase reporter, 72 h; stronger effect = lower value; in the data active means activity change below about -60%; inconclusive means no clear call, values can overlap the other calls; inactive means above about -39%
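Screen run at 2 compound doses on HFFs infected with reporter HCMV, MOI 1 PFU/cell. Luciferase activity from cell lysates at 72 h post infection gave inhibition relative to buffer-only and Salinomycin wells.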
Giardia FBPA inh = qHTS Assay for Inhibitors of Fructose-1,6-bisphosphate Aldolase from Giardia Lamblia. purified Giardia FBPA. A8B2U2. hit rate 0.71% among 290,000. Potency, µM (highest dose often 59.6 µM), actives largely listed as inhibitors; further: nearly all actives have a fitted effect of over 55% in size
Target sequence (A8B2U2 whole entry, looked up): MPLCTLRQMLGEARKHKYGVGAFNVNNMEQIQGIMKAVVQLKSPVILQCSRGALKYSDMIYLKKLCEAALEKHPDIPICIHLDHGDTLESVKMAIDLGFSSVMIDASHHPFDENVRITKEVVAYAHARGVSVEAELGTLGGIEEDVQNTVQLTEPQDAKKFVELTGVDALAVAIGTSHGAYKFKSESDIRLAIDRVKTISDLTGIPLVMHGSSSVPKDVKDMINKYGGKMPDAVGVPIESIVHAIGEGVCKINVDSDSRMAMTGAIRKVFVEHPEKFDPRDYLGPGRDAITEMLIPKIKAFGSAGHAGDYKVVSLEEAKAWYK
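Giardia FBPA (40 nM reagent) was preincubated 10 min at RT with compound (up to 57.5 uM final), then substrate plus GAPDH/TPI/NAD/arsenate coupling system with diaphorase/resazurin was added; resorufin fluorescence (525/598 nm) was read after 20 min.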
VACV mCherry inh = qHTS for Stage-Specific Inhibitors of Vaccinia Orthopoxvirus: mCherry Reporter Primary qHTS. Vaccinia virus mCherry reporter infection, fluorescence. Potency, µM (series often up to 36.5 µM), most hits filed as inhibitors. hit rate 0.63% among 310,000; calls by dose curve; tested in A549 cells; further: nearly all actives have a fitted effect of over 35% in size
HCV inh = qHTS Assay for Inhibitors of Hepatitis C Virus (HCV) | Huh7.5.1 HCVcc-Cre infection, luciferase reporter, 44 h | Potency, µM (series often up to 41.8 µM), most hits filed as inhibitors | hit rate 3.4% among 340,000 | AID 651820, 2012
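Compounds are dispensed onto cells plated 4 h earlier at 1,000 per well, with HCVcc-Cre virus (about 0.5 moi) added next. Following 44 h of culture, luminescent signal is measured for 15 sec after 15 min with substrate at room temperature.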
Large screens that a line does not name were inactive; ! = not confirmed by another sample. Rows were chosen to be rich in hits. Some 7.5% of all compounds tested hit in one or more screens of this group. Unless noted, the call rests on the fitted dose curve; in most records, active means well fitted curve in the direction sought with a large enough effect; inconclusive means small, poorly fitted or top-dose-only effect, or another doubt; inactive means no such curve, though single readings can be large; an effect the other way counts as inactive or inconclusive.

Cc1ccc(-n2c(SCC(=O)N3CC(=O)Nc4ccccc43)nc3ccccc3c2=O)cc1C	FMDV inh inconclusive, HCMV antiviral -80, HCV inh inconclusive (no result: VACV Venus inh, VACV mCherry inh)
Fc1ccccc1Nc1nc2ccccc2o1	VACV mCherry inh inconclusive
O=c1c2cc([N+](=O)[O-])ccc2nc2n1CCCC2	HCMV antiviral -65
CC(C)CNS(=O)(=O)c1ccc(CCC(=O)N2CCC(C(N)=O)CC2)cc1	none
c1ccc(COc2ccccc2CNC23CC4CC(CC(C4)C2)C3)cc1	VACV Venus inh inconclusive, HCMV antiviral -97, HCV inh inconclusive
COc1ccc(N2CCN(S(=O)(=O)c3c(C)noc3/C=C/N(C)C)CC2)cc1	none (no result: VACV Venus inh, VACV mCherry inh)
O=C1CC(=C(c2ccccc2)c2ccccc2)C(=O)N1CCCCN1CCN(c2cccc(Cl)c2)CC1	FMDV inh inconclusive, VACV Venus inh inconclusive, HCV inh 11µM
Cn1c2ccccc2c2cnn(CC(=O)NCCCN3CCN(c4ccccc4F)CC3)c(=O)c21	HCV inh 10µM (no result: Giardia FBPA inh)
O=C(O)c1ccccc1Nc1ccccc1	HCV inh 5µM
COc1ccc(CNC(=O)C2CCCN(c3nnc(C)c4c(C)n(-c5ccc(C)cc5)nc34)C2)cc1 (stereo not given)	VACV Venus inh inconclusive, VACV mCherry inh inconclusive (no result: Giardia FBPA inh, HCV inh)
Cc1cccc(C)c1[N+](=O)[O-]	none (no result: FMDV inh, VACV Venus inh, Giardia FBPA inh, VACV mCherry inh, HCV inh)
O=S(=O)(c1ccccc1C(F)(F)F)N1CCN(c2nc(-c3cccs3)nc3ccccc23)CC1	none (no result: FMDV inh, HCMV antiviral, Giardia FBPA inh, HCV inh)
Cc1ccc(NC(=O)CCc2ccc(S(=O)(=O)NC3CCCCC3)cc2)cc1	HCV inh inconclusive (no result: VACV mCherry inh)
CCOc1ccc(NC(=O)Cn2nc(-c3ccccc3Cl)n(CC)c2=S)cc1	FMDV inh inconclusive, VACV Venus inh inconclusive, HCMV antiviral -61.6, HCV inh inconclusive (no result: VACV mCherry inh)
COC(=O)c1ccc(NN=Nc2ccc(C)cc2)cc1	none
CCc1nc(SCc2nc3ccccc3[nH]2)c2oc3ccccc3c2n1	FMDV inh inconclusive, HCMV antiviral inconclusive, HCV inh 7.9µM (no result: VACV Venus inh, VACV mCherry inh)
COc1ccc2c(c1)OC[C@H]1[C@H]2N2C(=O)CN(Cc3ccc(F)cc3)C(=O)[C@@]2(C)[C@H]1c1ccccc1	FMDV inh inconclusive, HCV inh inconclusive (no result: Giardia FBPA inh)
COCc1nnc(NC(=O)c2cccc(NC(=O)c3ccccc3)c2)s1	none
CC(=O)c1ccc(NC(=O)CC(C)S(=O)(=O)c2ccc3c(c2)CCN3C(C)=O)cc1 (stereo not given)	none (no result: Giardia FBPA inh)
O=C(NC(=S)NNC(=O)c1ccco1)c1ccc(Br)cc1	none (no result: VACV Venus inh, VACV mCherry inh)
O=C(c1ccc(-c2ccc(Cl)cc2)o1)N1CCN(S(=O)(=O)c2cccs2)CC1	HCMV antiviral -61, HCV inh inconclusive (no result: VACV Venus inh, Giardia FBPA inh, VACV mCherry inh)
COCCNC(=O)/C(C#N)=C/c1cc(C)n(-c2ccc(C)cc2)c1C	VACV Venus inh inconclusive, HCV inh 10µM
CCCCNc1c(-c2ccc(SC(C)CC)c(OC)c2)nc2ccc(C)cn12 (stereo not given)	FMDV inh 22µM, VACV Venus inh inconclusive, HCMV antiviral -94, VACV mCherry inh inconclusive, HCV inh 10µM (no result: Giardia FBPA inh)
Cc1cc(NCCC(C)C)n2nc(C)c(-c3ccccc3)c2n1	HCV inh 8.9µM (no result: VACV Venus inh, VACV mCherry inh)
O=C(C[N+]12CN3CN(CN(C3)C1)C2)c1ccc(O)c(O)c1	none (no result: FMDV inh, HCMV antiviral, Giardia FBPA inh, HCV inh)
Cn1c(SCC(=O)NC(C)(C)C)nnc1-c1ccc(C(C)(C)C)cc1	HCMV antiviral -60, HCV inh inconclusive (no result: FMDV inh)
COc1ccc(NC(=O)/C=C\C(=O)N(c2ccc(C(C)C)cc2)C(C(=O)NCc2ccco2)c2ccc(F)cc2)cc1 (stereo not given)	VACV Venus inh inconclusive, HCMV antiviral inconclusive, VACV mCherry inh inconclusive (no result: Giardia FBPA inh, HCV inh)
COC1C(C)OC(OC2CC(C)(O)Cc3cc4c(c(O)c32)C(=O)c2c(O)cc3c(c2C4=O)OC2OC3(C)C(O)C(N(C)C)C2O)C(OC)C1(C)OC (stereo not given)	HCMV antiviral -97.9, HCV inh 3.98µM (no result: Giardia FBPA inh)
O=c1c2ccccc2[nH]c(=S)n1Cc1ccccc1	none
CCN1CCN(CC(=O)Nc2ccc(S(=O)(=O)N3C(C)CCCC3C)cc2)CC1 (stereo not given)	HCMV antiviral -99 (no result: Giardia FBPA inh)
Cc1ccc(/C=C/C(=O)CCC(=O)O)cc1	none
CCOC(=O)c1cccc(NC(=O)c2ccc(NC(=O)c3ccco3)cc2)c1	FMDV inh inconclusive, HCMV antiviral -64.4, HCV inh inconclusive (no result: VACV Venus inh, Giardia FBPA inh, VACV mCherry inh)
NC(CSCSCC(N)C(=O)O)C(=O)O (stereo not given)	none (no result: HCMV antiviral, HCV inh)
COc1ccc2c(C)cc(SCn3nnc4ccccc4c3=O)nc2c1	HCMV antiviral -65
O=C(CSc1nc2ccc(F)cc2c(=O)n1-c1ccccc1)Nc1ccc2c(c1)CCC2	HCMV antiviral inconclusive (no result: Giardia FBPA inh, HCV inh)
O=C(Nc1cc(Cl)cc2c1-c1ccc(Cl)cc1C2O)C(Cl)Cl (stereo not given)	HCV inh 11µM (no result: Giardia FBPA inh)
NC(=O)[C@H]1CC2(CC(c3cccc(NC(=O)COc4ccc(Cl)cc4)c3)=NO2)CN1C(=O)Cc1ccc([N+](=O)[O-])cc1 (stereo not given in full)	FMDV inh inconclusive, VACV Venus inh inconclusive, HCMV antiviral -78.3, VACV mCherry inh inconclusive, HCV inh 1.58µM
CCC(C)S(=O)(=O)c1oc(-c2cccs2)nc1S(=O)(=O)c1ccccc1 (stereo not given)	FMDV inh 28µM, HCMV antiviral -102 (no result: Giardia FBPA inh, HCV inh)
COc1ccc(OC)c(C(=O)Cn2nnc3ccccc3c2=O)c1	none (no result: VACV Venus inh, VACV mCherry inh)
O=C(c1ccc2c(=O)n3c(nc2c1)CCCCC3)N1CCN(C(c2ccccc2)c2ccccc2)CC1	HCMV antiviral -65, HCV inh inconclusive (no result: VACV Venus inh, VACV mCherry inh)
CCOC(=O)c1[nH]cnc1N=Nc1c(O)ccc2ccccc12	HCMV antiviral -97, HCV inh 7.9µM
O=c1c2ccccc2nc(-c2ccc(Cl)c(Cl)c2)n1O	HCMV antiviral -63 (no result: VACV mCherry inh)
COc1ccc(OC)c(NC(=O)CSC2=NN3CCCC(=O)N=C3S2)c1	none
COc1cc(/C=N/n2c(-c3ccccc3)n[nH]c2=S)cc(OC)c1OC	none
CCOC(=O)N1CCN(CC(=O)Nc2sc(CC)cc2C(=O)c2ccc(OC)cc2)CC1	FMDV inh inconclusive, VACV Venus inh inconclusive, HCV inh inconclusive
COc1ccc(O)c(C(=O)c2cnn(S(=O)(=O)c3ccc(C)cc3)c2)c1	HCMV antiviral -74 (no result: VACV Venus inh, Giardia FBPA inh, VACV mCherry inh)
O=C(C1=NNCC1c1ccccc1)C1CO1 (stereo not given)	HCMV antiviral -69 (no result: VACV Venus inh, VACV mCherry inh)
COc1ccccc1CC(=O)Nc1nc(-c2ccc(F)c(F)c2)cs1	VACV mCherry inh inconclusive, HCV inh 10µM
CNC(=S)n1cnc(N)n1	HCMV antiviral -65
CCN1/C(=C/c2ccc3cc(C)ccc3[n+]2CC)Sc2cc(C)ccc21	FMDV inh inconclusive, HCMV antiviral -99.7, HCV inh 2.51µM (no result: VACV Venus inh, VACV mCherry inh)

From PubChem
